In PubChem BioAssay AID1159580 (chemical genetic matrix, 2015):
Out of some 5,500 compounds screened, about 2,000 (36%) were called active. Roughly 18% stayed inconclusive and do not appear here. Cut-off read from the data, not from the text of the source: active = normalized growth mostly below about 0.91 (no sharp cut-off); inconclusive = no clear call, values can overlap the other calls; inactive = mostly above about 0.92. This is one part of the list.

Experiment: chemical genetic growth profiling, strain panel (AID 1159580);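 note: tested at 20 µM; growth read once vehicle control cultures reached saturation at 30 °C; 1 = growth at the plate median or of vehicle wells; lower values mean less growth of the strain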
Details: growth OD
[1] = S. cerevisiae deletion strains, locus YDL101C, strain DUN1, hits give low values
[2] = S. cerevisiae deletion strains, locus YHR030C, strain SLT2, hits give low values

Measured: normalized growth

C/C(=N/Nc1ccccc1)c1cc(Cl)cc(Cl)c1O
inactive: S. cerevisiae deletion strains, locus YAR019C, strain CDC15, hits give low values 0.964 | S. cerevisiae deletion strains, locus YBL105C, strain PKC1, hits give low values 0.977 | S. cerevisiae deletion strains, locus YBR135W, strain CKS1, hits give low values 0.954 | S. cerevisiae deletion strains, locus YBR136W, strain MEC1, hits give low values 0.954 | S. cerevisiae deletion strains, locus YBR160W, strain CDC28, hits give low values 0.958 | S. cerevisiae deletion strains, locus YDL017W, strain CDC7, hits give low values 0.964 | S. cerevisiae deletion strains, locus YDL028C, strain MPS1, hits give low values 0.967 | [1] 0.969 | S. cerevisiae deletion strains, locus YDL108W, strain KIN28, hits give low values 0.954 | S. cerevisiae deletion strains, locus YDL132W, strain cdc53, hits give low values 0.956 | S. cerevisiae deletion strains, locus YDL214C, strain PRR2, hits give low values 0.785 | S. cerevisiae deletion strains, locus YDR052C, strain DBF4, hits give low values 0.968 | S. cerevisiae deletion strains, locus YDR054C, strain cdc34, hits give low values 0.966 | S. cerevisiae deletion strains, locus YDR226W, strain ADK1, hits give low values 0.954 | S. cerevisiae deletion strains, locus YDR477W, strain SNF1, hits give low values 0.734 | S. cerevisiae deletion strains, locus YER123W, strain YCK3, hits give low values 0.734 | S. cerevisiae deletion strains, locus YER133W, strain GLC7, hits give low values 0.825 | S. cerevisiae deletion strains, locus YFL009W, strain cdc4, hits give low values 0.964 | S. cerevisiae deletion strains, locus YFL029C, strain CAK1, hits give low values 0.955 | S. cerevisiae deletion strains, locus YFR003C, strain YPI1, hits give low values 0.962 | S. cerevisiae deletion strains, locus YFR019W, strain FAB1, hits give low values 0.834 | S. cerevisiae deletion strains, locus YFR028C, strain CDC14, hits give low values 0.93 | S. cerevisiae deletion strains, locus YGR040W, strain KSS1, hits give low values 0.746 | S. cerevisiae deletion strains, locus YGR052W, strain FMP48, hits give low values 0.804 | S. cerevisiae deletion strains, locus YGR092W, strain DBF2, hits give low values 0.658 | S. cerevisiae deletion strains, locus YHR079C, strain IRE1, hits give low values 0.748 | S. cerevisiae deletion strains, locus YHR082C, strain KSP1, hits give low values 0.731 | S. cerevisiae deletion strains, locus YHR205W, strain SCH9, hits give low values 0.694 | S. cerevisiae deletion strains, locus YIL147C, strain SLN1, hits give low values 0.968 | S. cerevisiae deletion strains, locus YJL095W, strain BCK1, hits give low values 0.815 | S. cerevisiae deletion strains, locus YJL128C, strain PBS2, hits give low values 0.884 | S. cerevisiae deletion strains, locus YJL157C, strain FAR1, hits give low values 0.79 | S. cerevisiae deletion strains, locus YJR016C, strain ILV3, hits give low values 0.954 | S. cerevisiae deletion strains, locus YJR066W, strain TOR1 (second series), hits give low values 0.829 | S. cerevisiae deletion strains, locus YJR066W, strain TOR1, hits give low values 0.66 | S. cerevisiae deletion strains, locus YKL048C, strain ELM1, hits give low values 0.87 | S. cerevisiae deletion strains, locus YKL067W, strain YNK1, hits give low values 0.851 | S. cerevisiae deletion strains, locus YKL101W, strain HSL1, hits give low values 0.798 | S. cerevisiae deletion strains, locus YKL193C, strain SDS22, hits give low values 0.948 | S. cerevisiae deletion strains, locus YKL203C, strain TOR2, hits give low values 0.745 | S. cerevisiae deletion strains, locus YLR403W, strain SFP1, hits give low values 0.681 | S. cerevisiae deletion strains, locus YML070W, strain DAK1, hits give low values 0.81 | S. cerevisiae deletion strains, locus YMR001C, strain CDC5, hits give low values 0.954 | S. cerevisiae deletion strains, locus YMR205C, strain PFK2 (second series), hits give low values 0.862 | S. cerevisiae deletion strains, locus YMR277W, strain FCP1, hits give low values 0.95 | S. cerevisiae deletion strains, locus YNL006W, strain LST8, hits give low values 0.966 | S. cerevisiae deletion strains, locus YNL161W, strain CBK1, hits give low values 0.964 | S. cerevisiae deletion strains, locus YNL183C, strain NPR1, hits give low values 0.872 | S. cerevisiae deletion strains, locus YNL207W, strain RIO2, hits give low values 0.958 | S. cerevisiae deletion strains, locus YNL222W, strain SSU72, hits give low values 0.961 | S. cerevisiae deletion strains, locus YOL078W, strain AVO1, hits give low values 0.961 | S. cerevisiae deletion strains, locus YOL136C, strain PFK27, hits give low values 0.764 | S. cerevisiae deletion strains, locus YOR061W, strain CKA2, hits give low values 0.784 | S. cerevisiae deletion strains, locus YOR119C, strain RIO1, hits give low values 0.732 | S. cerevisiae deletion strains, locus YOR231W, strain MKK1, hits give low values 0.855 | S. cerevisiae deletion strains, locus YOR329C, strain SCD5, hits give low values 0.974 | S. cerevisiae deletion strains, locus YPL031C, strain PHO85, hits give low values 0.742 | S. cerevisiae deletion strains, locus YPL153C, strain RAD53, hits give low values 0.78 | S. cerevisiae deletion strains, locus YPL204W, strain HRR25, hits give low values 0.737 | S. cerevisiae deletion strains, locus YPL209C, strain IPL1, hits give low values 0.965 | S. cerevisiae deletion strains, locus YPR025C, strain CCL1, hits give low values 0.963 | S. cerevisiae deletion strains, locus YPR106W, strain ISR1, hits give low values 0.942 | S. cerevisiae deletion strains, locus YPR111W, strain DBF20, hits give low values 0.938 | S. cerevisiae deletion strains, strain NNK1, hits give low values 0.951 | S. cerevisiae deletion strains, strain TSCII, hits give low values 0.967
active: [2] 0.308 | S. cerevisiae deletion strains, locus YLR113W, strain HOG1, hits give low values 0.792 | S. cerevisiae deletion strains, locus YLR133W, strain CKI1, hits give low values 0.731 | S. cerevisiae deletion strains, locus YNL020C, strain ARK1, hits give low values 0.647 | S. cerevisiae deletion strains, locus YNL307C, strain MCK1 (second series), hits give low values 0.632 | S. cerevisiae deletion strains, locus YPL256C, strain CLN2, hits give low values 0.774

C/C(=N/Nc1c(Cl)cc(Cl)cc1Cl)c1cc(F)ccc1OC(=O)c1ccccc1F
inactive: S. cerevisiae deletion strains, locus YAL013W, strain DEP1, hits give low values 0.99 | S. cerevisiae deletion strains, locus YBR229C, strain ROT2, hits give low values 0.978 | [1] 0.969 | S. cerevisiae deletion strains, locus YDL134C, strain PPH21, hits give low values 1.03 | S. cerevisiae deletion strains, locus YDR150W, strain NUM1, hits give low values 0.991 | S. cerevisiae deletion strains, locus YEL061C, strain CIN8, hits give low values 1.04 | S. cerevisiae deletion strains, locus YGR078C, strain PAC10, hits give low values 0.983 | [2] 1.04 | S. cerevisiae deletion strains, locus YHR087W, strain rtc3, hits give low values 0.978 | S. cerevisiae deletion strains, locus YJR043C, strain POL32, hits give low values 0.968 | S. cerevisiae deletion strains, locus YJR075W, strain HOC1, hits give low values 0.984 | S. cerevisiae deletion strains, locus YKL190W, strain CNB1, hits give low values 1.03 | S. cerevisiae deletion strains, locus YLR039C, strain RIC1, hits give low values 1.02 | S. cerevisiae deletion strains, locus YLR058C, strain SHM2 (second series), hits give low values 1.01 | S. cerevisiae deletion strains, locus YLR085C, strain ARP6, hits give low values 1.11 | S. cerevisiae deletion strains, locus YLR262C, strain YPT6, hits give low values 0.957 | S. cerevisiae deletion strains, locus YML094W, strain GIM5, hits give low values 1.01 | S. cerevisiae deletion strains, locus YMR219W, strain ESC1, hits give low values 0.966 | S. cerevisiae deletion strains, locus YMR263W, strain SAP30, hits give low values 0.996 | S. cerevisiae deletion strains, locus YNL128W, strain TEP1, hits give low values 1.03 | S. cerevisiae deletion strains, locus YNL153C, strain GIM3, hits give low values 0.953 | S. cerevisiae deletion strains, locus YNL298W, strain CLA4 (second series), hits give low values 1.07 | S. cerevisiae deletion strains, locus YNL322C, strain KRE1, hits give low values 1.01 | S. cerevisiae deletion strains, locus YNR030W, strain Alg12, hits give low values 1.03 | S. cerevisiae deletion strains, locus YOL006C, strain TOP1, hits give low values 1.06 | S. cerevisiae deletion strains, locus YPL055C, strain LGE1, hits give low values 0.981 | S. cerevisiae deletion strains, locus YPL241C, strain CIN2, hits give low values 0.972 | S. cerevisiae deletion strains, locus YPR135W, strain CTF4, hits give low values 0.962 | S. cerevisiae strains, strain wild type, hits give low values 1.03
